MazF activator: increases E. coli MazEF RNase cleavage of RNA; activation, % at 20 µM; AID 504720; 350,000 tested, 0.32% active; P0AE70; FAM/BHQ RNA-DNA oligo cleavage fluorescence, 5 h; in the data active = activation above about 50%
Target sequence (P0AE70 whole entry, looked up): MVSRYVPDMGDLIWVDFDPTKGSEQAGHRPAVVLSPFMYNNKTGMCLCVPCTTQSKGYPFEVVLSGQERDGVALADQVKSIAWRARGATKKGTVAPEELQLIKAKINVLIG
DUSP3 inh: inhibitors of human VHR1 phosphatase (DUSP3) | recombinant VHR phosphatase, pNPP absorbance | inhibition, % at 13.3 µM | 290,000 tested, 0.52% active; in the data active = inhibition above about 50%
Target sequence (P51452 whole entry, looked up): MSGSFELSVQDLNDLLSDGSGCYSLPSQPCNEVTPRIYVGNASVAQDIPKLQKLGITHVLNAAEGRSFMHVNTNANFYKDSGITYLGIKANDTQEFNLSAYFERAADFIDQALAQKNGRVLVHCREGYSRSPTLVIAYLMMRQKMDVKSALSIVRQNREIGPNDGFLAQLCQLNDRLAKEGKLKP
BoNT F protease: inhibitors of Botulinum neurotoxin F light chain protease | inhibition, % at 10 µM | 360,000 tested, 0.22% active | Multiplex microsphere protease cleavage assay, flow cytometry | AID 588497; in the data active = inhibition above about 35%, passing the limit was not always enough; inconclusive = no clear call, values can overlap the other calls; also: plate controls were buffer without enzyme for full effect and enzyme alone for no effect
Anthrax LF prot: anthrax lethal factor protease inhibition; P15917; multiplex microsphere protease cleavage assay, LF; inhibition, % at 10 µM; 360,000 tested, 0.12% active; AID 588501; also: plate controls were buffer without enzyme for full effect and enzyme alone for no effect
Bead autofluor: compound fluorescence in toxin protease inhibitor counterscreen | compound autofluorescence counterscreen, microsphere flow cytometry; active compounds read high | fluorescence intensity (no concentration beside the values) | 360,000 tested, 3.1% active | AID 624483; in the data active = fluorescence intensity above about 16000; inconclusive = no clear call, values can overlap the other calls
BoNT-A LC inh2: blocks Botulinum neurotoxin A light chain protease. multiplex microsphere protease substrate cleavage, flow cytometry. inhibition, % at 10 µM. 360,000 tested, 0.17% active. AID 588499; also: plate controls were buffer without enzyme for full effect and enzyme alone for no effect
Numbers without * were called inactive; ? = inconclusive; nt = no result given. Only some compounds are listed: those with a hit (about 4% of all), similar ones and a draw of the others. Rule as the data show it, unless noted: active = inhibition above about 30%; inconclusive = no clear call, values can overlap the other calls; inactive = below that.

SMILES	MazF activator	DUSP3 inh	BoNT F protease	Anthrax LF prot	Bead autofluor	BoNT-A LC inh2
O=C(NCc1ccc(Cl)cc1)c1cc(-c2cccs2)on1	-0.5	30.1	5.6	-7.9	16902*	6.9
COc1cc(NC(=O)C2CCCO2)c(C(=O)O)cc1OC (stereo not drawn)	5.6	26.3	-5.0	2.3	21130*	-0.9
Cc1ccc(Nc2c3c(nc4ncnn24)CC(C)CC3)cc1 (stereo not drawn)	4.3	-12.8	-9.9	0.3	3867	-0.4
CCOC(=O)Cc1csc(NC(=O)COc2ccccc2)n1	-17.3	13.1	-2.8	-2.0	22960*	-1.8
Cc1ccc(C(=O)NC(C)c2ccc(-n3ccnc3)cc2)cc1 (stereo not drawn)	4.9	-7.2	-11.4	-6.3	2966	-1.6
COc1ccc(-n2nc(C(=O)NCC(=O)NCc3ccco3)c3ccccc3c2=O)cc1	3.3	15.1	-3.6	-1.7	5918	-0.1
CCc1ccc(NC(=O)Cn2cnc3c(=O)n(C)c(=O)n(C)c32)cc1	-5.0	-0.1	3.9	2.7	4216	0.6
COCCCN(C(C)=O)c1nc(-c2ccc(OC)cc2)cs1	-4.9	4.9	3.4	-0.6	21678*	2.8
CCN(CC)S(=O)(=O)c1ccc(N2CCCC2)c(NC(=O)C2=NN(c3ccccc3)C(=O)CC2)c1	3.1	nt	-19.9	-2.1	5987	-0.3
COCCn1c(C(C)C)nc2sc3ccccc3c(=O)c2c1=O	-6.2	23.7	5.7	-8.2	19469*	?
CCNC(=S)NNC(=O)C(c1ccccc1)c1ccccc1	5.6	3.8	3.2	-6.5	5328	-0.3
CCOc1cc(NC(=S)Nc2ccc(Cl)cc2)c(OCC)cc1NC(C)=O	10.7	15.1	-1.9	-6.8	4562	-0.5
Cc1ccc(S(=O)(=O)c2nc(Nc3ccccc3C#N)sc2Cl)cc1	27.4	5.6	-7.1	-0.5	2410	0.2
Cc1sc(NC(=O)CN2CCCC2)nc1-c1ccc2c(c1)CCN2C(=O)c1cccc(F)c1	6.6	10.1	-2.5	-2.8	5911	-3.3
Cn1cccc1Cc1nnc(SCC(=O)NCC2CCCO2)n1CCc1ccccc1 (stereo not drawn)	1.8	28.2	1.8	-7.9	22577*	?
Cc1cc(C)nc(SCCCn2c(=O)[nH]c3ccccc32)n1	8.4	15.3	-6.6	-3.8	16659*	-1.4
Cc1cc(=O)oc2cc(OCC(=O)NCCc3ccccc3)ccc12	-10.1	57.6*	1.6	2.1	4312	1.3
CC(=O)Nc1ccc(NC(=O)COC(=O)c2c(C)nn(-c3ccccc3)c2C)cc1	0.5	-5.7	-0.5	-2.0	2061	0.3
C=CCNC(=O)c1ccc(-c2nc(-c3ccc(Cl)cc3Cl)cs2)cc1	-5.6	21.6	-1.1	-9.3	8615	0.2
CCOc1ccc2c(c1)n(CO)c(=S)n2CO	8.5	4.8	1.7	-3.5	22336*	?
CCCCCn1c(C(Cc2ccccc2)NC(C)=O)nc2ccccc21 (stereo not drawn)	-13.4	36.3	1.9	3.0	4208	-0.4
O=C(COc1ccccc1)N(Cc1ccccc1)c1nc(-c2ccccc2)cs1	3.8	13.1	1.8	-0.7	21962*	0.9
O=C(NCc1cccc(F)c1)c1cccc2c1C(=O)c1ccc(N3CCCC3)cc1S2(=O)=O	-482.6	nt	17.1	11.5	4444	10.2
CCc1cc(=O)oc2cc(C)c(CN3CCCCC3)c(O)c12	-25.0	25.9	nt	nt	nt	nt
CC(Oc1ccccc1Cl)C(=O)/C=C/N(C)C (stereo not drawn)	-9.4	10.3	4.9	0.4	20970*	3.5
SMILES	MazF activator	DUSP3 inh	BoNT F protease	Anthrax LF prot	Bead autofluor	BoNT-A LC inh2
Cc1ccc(C(=O)Nc2ccc(NC(=O)c3ccccc3Cl)c(C)c2)cc1	10.2	nt	6.4	2.1	3920	-0.4
CCn1c(C)cc(C)c(C#N)c1=O	-19.9	8.3	-4.2	-4.4	3606	-0.9
O=C(CSc1ccc2nnc(-c3ccccc3)n2n1)NCc1ccco1	8.1	9.1	-1.3	-5.7	20999*	?
CC/C(C)=N/NS(=O)(=O)c1ccc(C)c([N+](=O)[O-])c1	121.9*	19.1	-0.6	1.5	4477	-1.0
c1csc(Cc2nc3ccccc3[nH]2)c1	1.8	-4.1	5.3	4.1	8056	0.5
Cc1ccc(CNc2nc(N)c([N+](=O)[O-])c(Nc3cccc(F)c3)n2)cc1	2.2	24.4	-20.9	-11.6	5882	-1.4
O=C(Nc1c(C(=O)N2CCOCC2)cnn1-c1ccccc1)c1ccco1	-2.9	-1.0	-2.5	-3.7	23770*	?
Fc1ccc(N2CCN(c3nc(-c4ccco4)cc(C(F)(F)F)n3)CC2)cc1	0.5	20.8	12.1	-16.4	9624	-0.2
Brc1ccc(-c2cn3ccccc3n2)cc1	5.8	13.6	-2.0	-2.1	4526	0.8
O=C(NCc1cccs1)c1noc2c1CCCCC2	2.7	10.9	-6.1	-8.8	16908*	-3.3

Screening results deposited in PubChem by several laboratories.
